In PubChem BioAssay AID701 (PCMD, 2007):
The campaign covered roughly 33,000 compounds. About 70 (0.2%) were called active. Rule as the data show it: active = inhibition above about 30%; inactive = the rest. Only a sample is shown.

The compounds below were run against Coagulation factor XII (Homo sapiens) (UniProt P00748) (assay: human FXIIa protease inhibitors, primary screen, biochemical, single well (AID 701;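 also: 0% = enzyme with vehicle only and 100% = no enzyme blank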)). Details: purified human FXIIa, AMC substrate fluorescence, 2 h; at 10 µM; stronger effect = higher value.
Sequence of Coagulation factor XII (Homo sapiens) (P00748 20-372 limits assumed): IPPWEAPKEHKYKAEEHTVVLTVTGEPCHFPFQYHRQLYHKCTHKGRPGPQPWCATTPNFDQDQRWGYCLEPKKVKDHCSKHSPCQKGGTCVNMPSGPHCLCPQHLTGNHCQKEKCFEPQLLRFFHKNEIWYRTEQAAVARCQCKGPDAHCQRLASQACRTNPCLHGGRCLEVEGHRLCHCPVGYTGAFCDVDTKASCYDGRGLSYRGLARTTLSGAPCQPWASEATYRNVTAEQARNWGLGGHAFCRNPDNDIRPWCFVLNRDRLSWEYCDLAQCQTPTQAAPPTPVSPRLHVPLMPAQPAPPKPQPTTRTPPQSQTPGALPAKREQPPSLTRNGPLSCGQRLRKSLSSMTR
Sequence of Coagulation factor XII (Homo sapiens) (P00748 373-615 limits assumed): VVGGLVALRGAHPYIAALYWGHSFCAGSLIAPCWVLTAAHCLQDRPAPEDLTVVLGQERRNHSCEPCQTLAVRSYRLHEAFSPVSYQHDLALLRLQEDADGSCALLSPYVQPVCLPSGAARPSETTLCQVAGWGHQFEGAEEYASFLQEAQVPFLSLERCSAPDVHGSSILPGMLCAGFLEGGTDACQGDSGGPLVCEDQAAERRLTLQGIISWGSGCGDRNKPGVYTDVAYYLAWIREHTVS
With `COc1cc2c(cc1OC)C(C(=O)NCc1ccco1)C1c3ccccc3CCN1C2=O` (stereo unspecified) the inhibition was 7.77% (inactive). In the case of `COCCN(C(=O)c1ccco1)c1nnc(-c2ccc(OC)cc2)s1`, the inhibition is reported as 7.18% (inactive). For `CCCCN1C(=O)CC(N2CCOCC2)C1=O` (stereo unspecified), the inhibition was 4.3% (inactive). For `Cc1cccc(NC(=O)Cn2cc(C(=O)c3ccco3)c3ccccc32)c1`, the inhibition was -10.1% (inactive). For `Cc1ccc(N(CC(=O)Nc2cc(C)cc(C)c2)S(=O)(=O)c2cccc3nonc23)cc1`, the inhibition was 17.2% (inactive). For `COc1ccc(-c2cc3nc(C)c(CCC(=O)NC(C)CCc4ccco4)c(C)n3n2)c(OC)c1` (stereo unspecified), the inhibition was -1.94% (inactive). With `CC1=C(C(N)=O)C(c2sccc2C)n2nnnc2N1` (stereo unspecified) the inhibition was 3.63% (inactive). In the case of `CCOC(=O)c1nnn(-c2nonc2-n2cccc2)c1CN1CCC(C(=O)OCC)CC1`, the inhibition is reported as 0.91% (inactive). With `O=C(CC1(O)C(=O)N(CN2CCOCC2)c2ccccc21)c1ccccc1` (stereo unspecified) the inhibition was -13.4% (inactive). `CCOCCCNC(=O)C(NC(=O)c1ccc(=O)[nH]c1)c1ccc(C)cc1` (stereo unspecified) was tested, and the inhibition was -13.5% (inactive). With `CC(O)CN(Cc1ccc(Cl)cc1)CC(C)O` (stereo unspecified) the inhibition was 4.36% (inactive). With `COc1ccc(N(CC(=O)NC2CCCCC2)S(=O)(=O)c2c(C)[nH]c(=O)[nH]c2=O)cc1` the inhibition was 6% (inactive). In the case of `CC(=O)N1CCCc2cc(S(=O)(=O)CCC(=O)N3CCN(c4ccccc4)CC3)ccc21`, the inhibition is reported as -16.3% (inactive). `O=C1CSC(c2cccc(F)c2)N1c1ccc(O)cc1` (stereo unspecified) was tested, and the inhibition was 20.5% (inactive). For `CC(=O)c1c(C)[nH]c(C(=O)NCc2ccc(C)cc2)c1C`, the inhibition was 5.44% (inactive). For `Cn1c(=O)n(CCc2ccccc2)c(=O)c2c1nc1n2CCCN1c1ccccc1`, the inhibition was -0.18% (inactive). With `O=C1CSC(c2ccc(Cl)cc2)N1` (stereo unspecified) the inhibition was -6.79% (inactive). For `OC(COc1cccc(OCC(O)CN2CCCC2)c1)CN1CCCC1` (stereo unspecified), the inhibition was 1.91% (inactive). With `COc1cccc(NC(=O)Cc2ccc(C)cc2)c1` the inhibition was 3.98% (inactive). With `COc1cc(CC(=O)NCc2cccs2)cc(OC)c1OC` the inhibition was 12% (inactive). With `Brc1ccc(Nc2c3c(nc4ncnn24)CCC3)cc1` the inhibition was -0.85% (inactive). With `CCN1CCN(C(c2cccnc2)c2cc(Cl)c3cccnc3c2O)CC1` (stereo unspecified) the inhibition was 11.8% (inactive). In the case of `O=S(=O)(NCCNS(=O)(=O)c1ccccc1)c1ccccc1`, the inhibition is reported as 15.1% (inactive). In the case of `CCC(=O)NC(Nc1cc(C)ccn1)(C(F)(F)F)C(F)(F)F`, the inhibition is reported as 5.79% (inactive). With `CCCNC(=O)c1ccccc1NC(=O)CSCc1ccc(OC)cc1` the inhibition was 0.92% (inactive). In the case of `CCCNC(=O)CN(Cc1ccccc1F)S(=O)(=O)c1ccc(C)cc1`, the inhibition is reported as 16.6% (inactive). For `CC(=O)Nc1ccc(S(=O)(=O)N2CCSCC2)cc1`, the inhibition was 3.77% (inactive). `Cc1cc(SCC(=O)c2ccccc2)nc(SCC(=O)c2ccccc2)n1` was tested, and the inhibition was -15.6% (inactive). With `Cc1ccc(CCN2CC(C(=O)O)CC2=O)cc1` (stereo unspecified) the inhibition was 9.91% (inactive). For `O=C(NCCc1ccccc1)c1ccc(OCCOc2ccccc2)cc1`, the inhibition was 5.87% (inactive). `CCOC(=O)c1[nH]cnc1C(=O)NC1CCCCC1` was tested, and the inhibition was 1.72% (inactive). With `COCCn1c(SCc2nc3cc(OC)c(OC)cc3c(=O)[nH]2)nnc1-c1ccncc1` the inhibition was 3.73% (inactive). In the case of `Cn1nnnc1SCC(=O)Nc1ccccc1C(=O)NC1CC1`, the inhibition is reported as -1.23% (inactive). With `O=S(=O)(N1CCCCC1)N1CCNCC1` the inhibition was 4.16% (inactive). For `Cc1cc(C(=O)OC(C)C(=O)Nc2cccc(S(=O)(=O)N3CCOCC3)c2)c(C)o1` (stereo unspecified), the inhibition was 8.04% (inactive). `CCn1c(SCC(=O)Nc2ccc(OC)c(OC)c2)nnc1-c1c[nH]c2ccccc12` was tested, and the inhibition was 5.25% (inactive). `COc1cc(OC)cc(-c2cc3nc(C4CCN(C(=O)OC(C)(C)C)CC4)cc(=O)n3[nH]2)c1` was tested, and the inhibition was -5.3% (inactive). `COc1ccc(C2=NOC3(CC(=O)N(c4ccc(Cl)cc4)C3=O)C2)c(OC)c1` (stereo unspecified) was tested, and the inhibition was -13.9% (inactive). For `Cc1cccc(-n2ncc3c(N4CCc5ccccc54)ncnc32)c1`, the inhibition was 4.16% (inactive). In the case of `Cn1ccs/c1=N\S(=O)(=O)c1ccc(C(C)(C)C)cc1`, the inhibition is reported as 6.13% (inactive). `CC(CN1CCOCC1)c1ccccc1` (stereo unspecified) was tested, and the inhibition was 7.84% (inactive). With `CCn1c(=O)c(=O)n(CC)c2cc(S(=O)(=O)N3CCc4ccccc43)ccc21` the inhibition was 8.33% (inactive). With `COc1ccc(OCCCON2C(=O)c3ccccc3C2=O)cc1` the inhibition was 3.44% (inactive). `Cc1ccc(OCC(=O)N/N=C\c2ccco2)c(C)c1` was tested, and the inhibition was 5.38% (inactive). For `CCOCCOC(=O)C1=C(C)N(C)C(=O)NC1c1ccccc1F` (stereo unspecified), the inhibition was 2.69% (inactive). With `O=C(NCc1ccccc1)C1CCCN(S(=O)(=O)c2cccs2)C1` (stereo unspecified) the inhibition was 3.39% (inactive). With `O=C(Nc1cc(-c2nn(CC(=O)N3CCCCC3)c(=O)c3ccccc23)ccc1N1CCOCC1)c1ccc(Cl)cc1` the inhibition was -11% (inactive). In the case of `CC1CCCCC1NC(=O)C1CCCN1S(=O)(=O)c1cccc2nsnc12` (stereo unspecified), the inhibition is reported as 10.7% (inactive). For `CC1CC(C)CN(C(=O)CSc2nnc(CSc3ncccn3)n2C)C1` (stereo unspecified), the inhibition was 1.36% (inactive). For `CCn1c(C)nc2cc(C(=O)NNS(=O)(=O)c3ccc(C)cc3C)ccc21`, the inhibition was 5.64% (inactive). In the case of `COc1ccc(-n2c(C)csc2=S)cc1`, the inhibition is reported as 1.97% (inactive). `CCCCCN1CC(O)=C(c2ccccc2)C1=N` was tested, and the inhibition was -12.2% (inactive). With `O=C(Nc1cc2ccccc2oc1=O)C1CCCCC1` the inhibition was 6% (inactive). For `Cc1nnc(SCC(=O)N2CCc3ccccc3C2)s1`, the inhibition was -10.1% (inactive). `Cc1ccc(CNC(=O)CCNS(=O)(=O)c2cccc3nonc23)cc1` was tested, and the inhibition was 7.33% (inactive). For `Cc1ccc(-n2c(CNc3ccc(F)cc3)nnc2SCC(=O)N2CCOCC2)cc1`, the inhibition was 0.69% (inactive). `CCOC(=O)c1c(NC(C)=O)sc2c(O)c(Br)ccc12` was tested, and the inhibition was 5.45% (inactive). For `CCOC(=O)CN(Cc1ccc(OC)c(OC)c1)S(=O)(=O)c1ccc(OC)cc1`, the inhibition was 8.43% (inactive). With `CS(=O)(=O)N(CC(=O)N1CCN(Cc2ccccc2)CC1)c1ccc2c(c1)OCCO2` the inhibition was 21.1% (inactive). In the case of `COc1ccc(C2C(C#N)=C(/N=C/N3CCOCC3)OC3=C2C(=O)CC(C)(C)C3)cc1OC` (stereo unspecified), the inhibition is reported as 8.48% (inactive). `COC(=O)CSc1snnc1-c1ccc(Cl)c(Cl)c1` was tested, and the inhibition was 5.67% (inactive).
